# These entries were drawn from the full list.
# aSyn UTR act – Activators via SNCA 5'UTR binding, MLPCN | alpha-synuclein 5'UTR reporter, activators screen | activity score, % (tested at 7.5 µM), hits read low | actives 7.1% (n = 300,000) | AID 1814; in the data active = activity score below about -60%
# Active calls of the source: *.
SMILES,aSyn UTR act
c1cnc2nc(-c3ccc4c(c3)OCO4)cn2c1,-93.2*
Cc1ccc(C)c(NC(=S)NC(NC(=O)Cc2cccc3ccccc23)C(Cl)(Cl)Cl)c1 (configuration not stated),111.7
COc1cccc(CNc2nc3ccccc3n2C)c1O,-93.7*
Cc1csc(SCC(=O)Nc2nc3ccccc3s2)n1,-99.9*
O=C(CCc1nnc(Cc2cccc(C(F)(F)F)c2)o1)NCCc1ccccc1F,-70.9*
CN(c1ccc(C(=O)NCCSCc2ccco2)cc1)S(C)(=O)=O,-75.9*
Cc1cccc(C(=O)N=c2sccn2C)c1[N+](=O)[O-],-133.5*
CN=C1S/C(=C\c2ccc(N3CCCC3)c(F)c2)C(=O)N1C,-139.3*
O=C(CC(Nc1ccccc1)c1ccc(F)cc1)c1ccccc1 (configuration not stated),-75.3*
O=C(Nc1cccnc1Cl)c1noc2c1CCc1ccccc1-2,-124.1*
Cn1c2ccc(CC(=O)O)cc2c2cc(CC(=O)O)ccc21,-64.7*
CCCCN1C(=O)C(=O)N(CC(=O)N2N=C3/C(=C/c4ccco4)CCCC3C2c2ccco2)C1=O (configuration not stated),-86.3*
Cc1ccc(NC(=S)NCCCN2CCOCC2)cc1,-63.5*
Cc1ccc(S(=O)(=O)c2nc(S(=O)(=O)CCO)sc2N2CCOCC2)cc1,-95.9*
COc1ccc(N=C(C)C2=C(O)COC2=O)cc1,-92.8*
COc1nc(NCCN2CCOCC2)nc(Nc2ccccc2)n1,-101.2*
Cc1ccc2nc(-c3ccc(NC(=O)CN4CCN(C(=O)c5ccco5)CC4)cc3)sc2c1,-176.9*
O=C(NC(=S)Nc1ccc(Br)cc1)C1CCCCC1,-68.5*
Cc1cc(Cl)ccc1OCC(=O)N1C(C)CCCC1C (configuration not stated),-62.3*
Cc1ccc2nc(NC(=O)COC(=O)c3ccccn3)sc2c1,-108.7*
Cc1sc(NC(=S)NC(=O)C(C)(C)C)c(C(N)=O)c1C,-67.5*
CC(=O)c1ccc(NC(=O)CSc2nc(N3CCOCC3)nc(N3CCOCC3)n2)cc1,-72.7*
COc1ccc(-c2csc(NNC3=NCCCCC3)n2)cc1,-62.5*
O=c1cc(-c2ccccc2)oc2cc(O)cc(O)c12,-170.7*
O=C(NC(=S)Nc1ccc2ncccc2c1)c1ccccc1,-137.1*
SMILES,aSyn UTR act
O=C(O)c1c(-c2ccc(Cl)cc2)cn2ccccc12,-166.6*
O=C(Cn1nnc2ccccc21)NCc1ccccc1,-99.9*
N#Cc1cc2c(nc1SCC(N)=O)CCCCC2,-76.6*
FC(F)(F)c1ccc(NC(=S)NC2CCCCC2)cc1,-78.2*
Cn1c(/C=C/c2cccc([N+](=O)[O-])c2)c([N+](=O)[O-])c(=O)n(C)c1=O,-193.9*
O=C(/C=C1\SC(=O)N(CC(=O)Nc2ccc(F)cc2)C1=O)Nc1ccc(Cl)cc1,-195.9*
CSc1ccccc1-c1nnc(-c2ccc(Cl)c(Cl)c2)o1,-98.1*
O=C(/C=C/Nc1ccc(F)c(F)c1)c1ccc(Br)cc1,-191.7*
COCc1cc(C)nc(SCC(=O)Nc2ccc3c(c2)OCCO3)c1C#N,-85.6*
C=CCN1C(=O)c2cccc3c(N4CCCCC4)ccc(c23)C1=O,-65.8*
N/C(=N\OC(=O)c1ccc2c(c1)OCO2)c1ccncc1,-101.7*
S=C(N/N=C/c1ccc(Cl)c(Cl)c1)Nc1ccccc1Cl,-80.8*
CN1CCc2nc(NC(=O)c3cccc(OC(F)F)c3)sc2C1,-66.7*
CNc1ccccc1C(=O)OCC(=O)c1ccc(F)cc1,-69.9*
O=C(NC(=S)Nc1ccc(Cl)cn1)c1cccs1,-92.3*
CN1Cc2cc(C(=O)c3cc(Cl)cc(CSc4ncccn4)c3O)cnc2NC1=O,78.7
Cc1cc(C)cc(NC(=O)CSc2nnc(-c3ccccc3Br)o2)c1,-67.2*
Cc1ccc(C(=O)Nc2ccc3c(c2)CCC3)cc1S(=O)(=O)N1CCOCC1,-108.2*
Cc1ccc(-n2nc3ccc(N)cc3n2)c(C)c1,65.9
O=C(Nc1ccc(-c2nnn(CC(=O)N3CCN(C(=O)c4ccco4)CC3)n2)cc1)c1ccccc1F,-71.0*
O=C(NCC1CCCCC1)c1ccc(F)cc1Cl,-124.5*
O=[N+]([O-])c1ccc(-c2nnc(S)n2-c2ccccc2)cc1,-94.5*
c1ccc(Sc2ncnc3c2oc2ccccc23)nc1,-194.6*
Cc1cc2oc(=O)cc(COC(=O)c3n[nH]c4ccccc34)c2cc1C,-133.6*
CCC(C)NC(=O)c1cc(-c2ccccc2O)on1 (configuration not stated),-82.9*
SMILES,aSyn UTR act
Cn1nccc1C(=O)NC(=S)Nc1sc2c(c1C#N)CCCCC2,-148.3*
O=C(c1ccc2oc(CCCc3ccccc3)nc2c1)N1CCCC1,-140.9*
COc1ccc(C(=O)CSc2nccn2C)cc1,-80.3*
COC(=O)c1c(-c2ccc(C)cc2)csc1NC(=O)c1c(-c2ccccc2)noc1C,67.9
CC(/C=N/NC(=O)c1nn(C)c(C)c1Br)=C\c1ccccc1,-121.8*
Cc1ccc(C(=O)Nc2ccc(F)cc2)o1,-73.2*
Brc1ccsc1-c1csc(-c2ccncc2)n1,-105.9*
Cc1ccsc1C1NC(=O)c2c(sc3c2CCCC3)N1 (configuration not stated),-218.0*
C/C(=N\NC(=O)c1cc2ccccc2cc1O)c1ccccn1,87.9
[O-]/[N+](=C/c1ccc(F)cc1)c1ccc(Cl)cc1,-176.6*

# Screening results (PubChem)
